# Source: PubChem BioAssay
# The list is not random: actives were taken first. Their share in the collection is about 9.2%.
# SMN2 splice up = SMN2 splice variant enhancement. HEK293 SMN2-luciferase splicing reporter, luminescence, 30-36 h. Potency, µM (top dose mostly 46.1 µM), most hits filed as activators. 210,000 tested, 2.8% active; note: nearly all actives have a fitted effect of over 55% in size
#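 HEK293 cells carry an SMN2 […]–luciferase reporter in which exon 7 inclusion puts luciferase in frame. Cells were plated 10-12 h before compound addition, then incubated 30-36 h at 37C. ONE-Glo luminescence was read; sodium butyrate at 4.5 mM final served as control.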
# Rab9 prom act = Rab9 promoter activation; AID 485297; 320,000 tested, 2.8% active; Potency, µM (highest dose often 9.22 µM), actives largely listed as activators; Huh7 Rab9 promoter-luciferase reporter, luminescence, 24 h; note: nearly all actives have a fitted effect of over 60% in size
#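 Promoter activation is measured as luciferase luminescence in Huh7 cells stably transfected with a Rab9 promoter–luciferase construct, following 24 h compound exposure at 37 °C and 10 min reagent incubation at ambient temperature.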
# ELG1 genotoxic = genotoxicity induction in ELG1-luciferase HEK293T cells. HEK293T ELG1-luciferase reporter, luminescence, 16 h. Potency, µM (highest dose often 46 µM), usual class: activators. 330,000 tested, 1.3% active; note: nearly all actives have a fitted effect of over 60% in size
#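 16 hr compound incubation (37 °C, 5% CO2) of HEK293T cells carrying luciferase-tagged ELG1; luciferase then measured by ONE-Glo luminescence after 30 min at RT.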
# NPC1 prom act = activators of NPC1 promoter | AID 485313 | Huh7 NPC1 promoter luciferase reporter, 24 h | Potency, µM (highest dose often 9.22 µM), hits mostly activators | 320,000 tested, 2.4% active; note: nearly all actives have a fitted effect of over 60% in size
#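 Compounds in DMSO were transferred onto Huh7 NPC1-luciferase reporter cells pre-incubated 2 h; after 24 h at 37 °C, Amplite reagent was dispensed and luminescence recorded 10 min later.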
# FLuc modulator = firefly luciferase modulation, counter-screen for miR-21 project | 360,000 tested, 6.9% active | purified FLuc, Km substrates, luminescence inhibition | P08659 | Potency, µM (titrated, usually from 57.5 µM), usual class: inhibitors | AID 588342; note: nearly all actives have a fitted effect of over 55% in size
# Target sequence (P08659 whole entry, looked up): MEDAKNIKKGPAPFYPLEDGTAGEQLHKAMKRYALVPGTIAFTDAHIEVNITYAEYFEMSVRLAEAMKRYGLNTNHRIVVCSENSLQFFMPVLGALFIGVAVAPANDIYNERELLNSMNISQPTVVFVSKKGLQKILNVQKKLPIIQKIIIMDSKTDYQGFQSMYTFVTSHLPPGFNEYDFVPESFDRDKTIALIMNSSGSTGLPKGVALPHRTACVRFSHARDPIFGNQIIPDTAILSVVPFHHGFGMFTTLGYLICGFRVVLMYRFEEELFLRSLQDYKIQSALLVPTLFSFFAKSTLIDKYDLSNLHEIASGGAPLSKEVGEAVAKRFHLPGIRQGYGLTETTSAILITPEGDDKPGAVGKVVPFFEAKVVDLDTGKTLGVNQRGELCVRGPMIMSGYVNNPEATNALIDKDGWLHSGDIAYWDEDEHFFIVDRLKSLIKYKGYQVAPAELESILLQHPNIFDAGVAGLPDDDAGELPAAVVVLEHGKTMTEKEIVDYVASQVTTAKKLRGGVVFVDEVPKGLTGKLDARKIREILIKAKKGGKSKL
#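 Purified P. pyralis luciferase, 10 nM final, with Km-level 10 uM D-luciferin and 10 uM ATP in 50 mM Tris acetate pH 7.5, 10 mM Mg acetate, 0.01% Tween-20, 0.05% BSA; 6-point qHTS titration about 60 µM downward; luminescence read.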
# ELG1 repair inh = ELG1-dependent DNA repair inhibition. AID 504467. Potency, µM (series often up to 46.1 µM), most hits filed as inhibitors. HEK293T ELG1-luciferase reporter, luminescence, 16 h; DNA damage induced by 5-fluorouridine. 330,000 tested, 2.3% active; note: nearly all actives have a fitted effect of over 55% in size
#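 HEK293T cells expressing luciferase-tagged ELG1 (2,000/well) received 5-Fluorouridine plus compound or DMSO for 16 hr at 37 °C. Luciferase was read by ONE-Glo luminescence after 30 min at room temperature.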
# A number is an active result; i = inactive; ? = inconclusive; nt = no result shown; [ ] = another dose, or the depositor's remark. Calls come from the whole dose curve; as a rule, active = well fitted curve in the direction sought with a large enough effect; inconclusive = small, poorly fitted or top-dose-only effect, or another doubt; inactive = no such curve, though single readings can be large; an effect the other way counts as inactive or inconclusive.
SMILES,SMN2 splice up,Rab9 prom act,ELG1 genotoxic,NPC1 prom act,FLuc modulator,ELG1 repair inh
COc1cc(/C=N/OCC(=O)Nc2cc(C)cc(C)c2)ccc1OCc1ccc(Cl)cc1,11.2µM,3.16µM,?,?,9.53µM,?
COc1ccc([C@H]2CC(=O)C=C(c3ccnc4ccc(Cl)cc34)C2)cc1,nt,i,i,i,i,i
N#CCOc1ccc2oc(-c3ccco3)cc(=O)c2c1,i,i,i,i,i,?
O=C(CSc1nc2c([nH]c3ccccc32)c(=O)n1-c1ccccc1)Nc1ccccc1C(F)(F)F,nt,nt,nt,nt,i,nt
O=C(Nc1ccc(SC(F)F)cc1)C12CCC(CC1)C2,i,i,i,i,10.7µM,?
CCN(CC)c1ccc(NS(=O)(=O)c2ccc3c(c2)CCCN3C(C)=O)c(C)c1,nt,nt,nt,nt,i,nt
CCc1ccccc1NC(=O)c1sc(-n2nc(C)c(Cc3ccc4c(c3)OCO4)c2C)nc1C,nt,nt,nt,nt,i,nt
CCOC(=O)c1ccn(-c2nc(-c3cccc(OC)c3)cc(C(F)(F)F)n2)n1,i,nt,nt,nt,i,nt
CCO[C@H]1O[C@@H]([C@H](COCc2ccccc2)OCc2ccccc2)[C@@H](OCc2ccccc2)[C@H]1O,i,nt,nt,nt,nt,nt
CCc1ccc2nc(NC(=O)C3CSC4(C)CCC(=O)N34)sc2c1 (stereo not given),nt,i,?,i,12µM,?
CCS(=O)(=O)N1Cc2ccccc2CC1C(=O)Nc1cccc(C)c1 (stereo not given),?,i,i,?,23.9µM,?
CCCc1ccc(-c2ccc(/C=C/C(=O)O)cc2)nc1,i,i,i,i,0.54µM,?
CCOc1ccc(C(=O)CSc2nnc3ccccn23)cc1,i,1.12µM,20.6µM,2µM,3.01µM,?
CCC(=O)N1CCCc2cc(S(=O)(=O)Nc3ccc(C)c(C)c3)ccc21,i,nt,nt,nt,i,nt
COc1cc(C)nc(N2CCCC(C(=O)NC3CCC(C)CC3)C2)n1 (stereo not given),?,4µM,?,3.2µM,11µM,?
CCOc1ccc(-c2cc(C(=O)NCc3ccc(C)cc3)c3ccccc3n2)cc1,nt,nt,nt,nt,i,nt
Cc1nc2nc(SCC(=O)C(C)(C)C)[nH]c2cc1Br,i,i,i,i,i,i
Cc1nc(NC(=O)CSc2nnnn2C)sc1C,11µM,?,?,?,?,?
COc1ccc(Cl)cc1C(=O)NNC(=O)c1[nH]c(C)c(C(C)=O)c1C,nt,nt,i,nt,nt,?
Cc1c(CC(=O)NCCc2ccccc2F)c(=O)oc2cc(O)c(Cl)cc12,i,nt,nt,nt,i,nt
COc1ccc(/C=N/NC(N)=S)cc1OC(=O)c1ccccc1,i,i,i,i,i,?
Cc1nc(SCc2nc3ccccc3[nH]2)c2oc3cc([N+](=O)[O-])ccc3c2n1,nt,nt,i,nt,nt,23.1µM
COC(=O)c1cc(Cl)c(NC(=O)/C=C/c2ccc(Cl)cc2Cl)cc1OC,i,i,?,i,i,i
CC1(c2ccccc2)NC(=O)N(CC(=O)NNC(=O)c2ccccc2)C1=O (stereo not given),nt,i,i,i,i,i
Cc1ccc(C(=O)CNc2ccc(C)cc2C)cc1,nt,i,i,i,13µM,?
SMILES,SMN2 splice up,Rab9 prom act,ELG1 genotoxic,NPC1 prom act,FLuc modulator,ELG1 repair inh
COc1ccc(NC(=O)C(=O)NCC2(c3ccccc3)CCCC2)c(OC)c1,i,nt,nt,nt,i,nt
Cc1ccccc1N(C)S(=O)(=O)c1nnc(NC(=O)c2ccco2)s1,nt,i,i,i,i,i
Cc1cccn2c(=O)c3cc(C#N)c(=NC(=O)c4ccncc4)n(CCCOC(C)C)c3nc12,i,i,i,i,i,11.6µM
COC(=O)C1=C(C)NC(=O)/C1=C\c1cc(C)n(-c2ccccc2C)c1C,i,i,i,i,17µM,21µM
Cc1cc(C)c(NC(=O)Cn2nnc(-c3nc(-c4ccncc4)no3)c2N)c(C)c1,nt,nt,nt,nt,i,nt
CCCCCCOC(=O)c1ccc(N)cc1,nt,?,?,?,11µM,?
O=C(Nc1cccc([N+](=O)[O-])c1)C(=O)N1CCCCC1,18µM,1.3µM,?,?,?,?
CC(C)c1ccc(NC(=O)C2CCN(c3ncnc4c3nc3n4CCCCC3)CC2)cc1,nt,i,i,i,i,?
COc1ccc2nc(NC(C)=O)sc2c1,14µM,2.5µM,?,2.2µM,12µM,?
COc1ccc(CNc2cccc3[nH]c(C(F)(F)F)nc23)cc1OC,nt,i,i,i,i,26µM
CSc1ncccc1C(=O)OCC(=O)c1cc2ccccc2o1,i,i,i,i,21.3µM,i
O=C(Cc1ccc(Br)cc1)N1CCCC1,nt,i,i,i,i,i
Cc1ccc2[nH]cc(S(=O)(=O)c3ccc(C)c(C)c3)c(=O)c2c1,i,i,i,i,i,i
CC(=O)c1cccc(OCC(=O)N(C)CC(=O)NCc2ccco2)c1,nt,nt,i,nt,nt,?
O=C(CCS(=O)(=O)c1cccs1)NC1CCCCCC1,i,3.5µM,?,2.8µM,17µM,?
Cc1ccc(Oc2cnc3ccccc3n2)cc1,i,?,i,?,12µM,i
O=C(Nc1ccccc1)c1cc2n(n1)C(C(F)(F)F)CC(C1CC1)N2 (stereo not given),nt,1.78µM,?,2.82µM,i,?
CC1CCc2nc(NC(=O)CN3CCOCC3)sc2C1 (stereo not given),?,?,?,i,?,?
CCCCNC(=O)c1cc(-c2ccc3c(c2)OCO3)on1,nt,2µM,?,3.5µM,2.7µM,?
COc1ccc(C(=O)/C=C/Nc2cccc(O)c2)cc1,?,?,1.5µM,i,0.38µM,?
COc1ccc(NC(=O)Cn2c(=O)oc3cc(S(=O)(=O)NC4CCCC4)ccc32)cc1OC,nt,nt,nt,nt,i,nt
c1ccc(Oc2ccc3ccccc3n2)cc1,i,i,?,i,17µM,?
CC(C)Nc1nc2nonc2nc1Nc1ccccc1,nt,i,i,i,i,16µM
COc1ccc(C(=O)Nc2cc(S(=O)(=O)c3ccc(Cl)cc3)c(O)c(C)c2C)cc1,i,nt,nt,nt,8.49µM,nt
NC(=O)c1ccsc1NC(=O)CCS(=O)(=O)c1ccc(F)cc1,nt,i,i,i,i,i
COc1ccc(CCNc2cc(C)nc3c(-c4ccccc4OC)cnn23)cc1OC,nt,i,i,i,i,?
